Records with an inconclusive call do not appear. The source made the active and inactive calls. The call rests on the fitted dose curve; in most records, active means well fitted curve in the direction sought with a large enough effect; inconclusive means small, poorly fitted or top-dose-only effect, or another doubt; inactive means no such curve, though single readings can be large; an effect the other way counts as inactive or inconclusive. *1 amine or outer side, *2 acyl side, *3 side chain or, on linkers, in order; H or OH if unused. Where a SMILES comes first, the peptide text is derived from it. Bridges are numbered along the chain shown (N, C = ends). [ ]: non-standard residue; d: D form. The star is where a group is joined. ξ: configuration not given here. X10 = NC1=NCCC(C(N[*:1])C(=O)[*:2])N1; ΔAla(3-NHCONH2) = NC(=O)NC=C(N)C(=O)O; ξβ3hOrn = NCCCC(N)CC(=O)*; Dap = NC[CH](N)C(=O)O
Experiments:
[1] = qHTS of pediatric cancer cell lines to identify multiple opportunities for drug repurposing: Primary screen for OHS-50 cells (AID 1347103);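 further: plate controls were DMSO neutral control for no effect and bortezomib positive control for full effect; nearly all actives have a fitted effect of over 40% in size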
Outline: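 Cells (500-1,000/well) rested 5 h, then received compounds for 48 h; metabolically active cells were measured by CellTiter-Glo luminescence. Final concentrations spanned up to 46 µM (MIPE, 11-point) or 0.59 nM-46 µM (NPC, 8-point) in primary screens, 11-point in follow-ups.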

[2] = qHTS of pediatric cancer cell lines to identify multiple opportunities for drug repurposing: Primary screen for RD cells (AID 1347104);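 further: plate controls were DMSO for no effect and bortezomib for full effect; nearly all actives have a fitted effect of over 55% in size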
Outline: (§1)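 Quantitative HTS format: each compound titrated (MIPE 11 points from 0.78 nM, NPC 8 points from 0.59 nM) onto cells plated 5 hours earlier. After 48 h at 37 degrees C, CellTiter-Glo luminescence was recorded.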

[3] = qHTS of pediatric cancer cell lines to identify multiple opportunities for drug repurposing: Primary screen for MG 63 (6-TG R) cells (AID 1347105); further: on the % scale 0 is the no-effect control and ±100 the full control effect; nearly all actives have a fitted effect of over 50% in size
Outline: as §1

[4] = qHTS of pediatric cancer cell lines to identify multiple opportunities for drug repurposing: Primary screen for control Hh wild type fibroblast cells (AID 1347106);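 further: series mostly up to about 46 µM; on the % scale 0 is the no-effect control and ±100 the full control effect; a drop in luminescence marks cytotoxicity and a rise apparent proliferation; nearly all actives have a fitted effect of over 55% in size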
Outline: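 Cells (500-1,000/well) in growth media were settled 5 h at 37 degrees C, then given compounds for 48 h. Viability was read as CellTiter-Glo luminescence. Primary runs used MIPE at 11 points (0.78 nM-46 µM) and NPC at 8 points (0.59 nM-46 µM); follow-ups used 11 points.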

[5] = qHTS of pediatric cancer cell lines to identify multiple opportunities for drug repurposing: Primary screen for Rh30 cells (AID 1347107); further: series mostly up to about 46 µM; on the % scale 0 is the no-effect control and ±100 the full control effect; nearly all actives have a fitted effect of over 75% in size
Outline: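 Viability after 48 h compound treatment at 37C, 500-1,000 cells/well, read as ATP luminescence with CellTiter-Glo. Primary screens used 11-point (MIPE, 0.78 nM-46 µM) or 8-point (NPC, 0.59 nM-46 µM) final concentrations; follow-up screens used 11-point dilutions.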

[6] = qHTS of pediatric cancer cell lines to identify multiple opportunities for drug repurposing: Primary screen for Rh41 cells (AID 1347108);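 further: series mostly up to about 46 µM; luminescence drop marks cytotoxic hits; nearly all actives have a fitted effect of over 70% in size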
Outline: as §1

CCCc1c2oc(C(=O)O)cc(=O)c2cc2c(=O)cc(C(=O)O)n(CC)c12
inactive: Potency [1] | Potency [2] | Potency [3] | Potency [4] | Potency [5] | Potency [6]

Cc1ccccc1C(=O)N1CC/C(=N\OS(=O)(=O)O)c2ccc(Cl)cc21
inactive: Potency [1] | Potency [2] | Potency [3] | Potency [4] | Potency [5] | Potency [6]

CC(C)(Oc1ccc(Cl)cc1)C(=O)OCCCOC(=O)C(C)(C)Oc1ccc(Cl)cc1
inactive: Potency [1] | Potency [2] | Potency [3] | Potency [4] | Potency [5] | Potency [6]

C[C@H]1NCc2cc(-c3ccc4c(=O)c(C(=O)O)cn(C5CC5)c4c3OC(F)F)ccc21
inactive: Potency [1] | Potency [2] | Potency [3] | Potency [4] | Potency [5] | Potency [6]

Cc1ncc(CO)c(CO)c1O
inactive: Potency [1] | Potency [2] | Potency [3] | Potency [4] | Potency [5] | Potency [6]

CNC[C@H](O)[C@@H](O)[C@H](O)[C@H](O)CO
inactive: Potency [1] | Potency [2] | Potency [3] | Potency [4] | Potency [5] | Potency [6]

COc1cc2nc(Cl)nc(N)c2cc1OC
inactive: Potency [1] | Potency [2] | Potency [3] | Potency [4] | Potency [5] | Potency [6]

CCN(CC)C(=O)C1CN2CCc3cc(OC)c(OC)cc3C2CC1OC(C)=O (centres undefined)
inactive: Potency [1] | Potency [2] | Potency [3] | Potency [4] | Potency [5] | Potency [6]

O=C1NC(c2ccccc2)(c2ccccc2)C(=O)N1COP(=O)(O)O
inactive: Potency [1] | Potency [2] | Potency [3] | Potency [4] | Potency [5] | Potency [6]

NCC(=O)O
inactive: Potency [1] | Potency [2] | Potency [3] | Potency [4] | Potency [5] | Potency [6]

OCCc1ccccc1
inactive: Potency [1] | Potency [2] | Potency [3] | Potency [4] | Potency [5] | Potency [6]

CC(=O)N[C@@H](CO)C(=O)N[C@@H](CC(=O)O)C(=O)N[C@@H](CCCCN)C(=O)N1CCC[C@H]1C(=O)O (Ac-SDKP-OH)
inactive: Potency [1] | Potency [2] | Potency [3] | Potency [4] | Potency [5] | Potency [6]

C#Cc1ccc(-c2ccccc2F)cc1
inactive: Potency [1] | Potency [2] | Potency [3] | Potency [4] | Potency [5] | Potency [6]

CC(CC(C#N)(c1ccccc1)C(C)C)N(C)C (centres undefined)
inactive: Potency [1] | Potency [2] | Potency [3] | Potency [4] | Potency [5] | Potency [6]

CC(C)CCCC(C)NCCC(C)C (centres undefined)
inactive: Potency [1] | Potency [2] | Potency [3] | Potency [4] | Potency [5] | Potency [6]

Cn1cc(S(C)=O)c(=O)c2ccc(F)cc21 (centres undefined)
inactive: Potency [1] | Potency [2] | Potency [3] | Potency [4] | Potency [5] | Potency [6]

OC[C@]1(O)OC[C@@H](O)[C@H](O)[C@@H]1O
inactive: Potency [1] | Potency [2] | Potency [3] | Potency [4] | Potency [5] | Potency [6]

O=[N+]([O-])c1nccn1CO[C@@H](CO)[C@H](O)CO
inactive: Potency [1] | Potency [2] | Potency [3] | Potency [4] | Potency [5] | Potency [6]

CCCCOCCOC(=O)c1cccnc1
inactive: Potency [1] | Potency [2] | Potency [3] | Potency [4] | Potency [5] | Potency [6]

CCCCNc1ccc(C(=O)OCCN(CC)CC)cc1
inactive: Potency [1] | Potency [2] | Potency [3] | Potency [4] | Potency [5] | Potency [6]

CN1Cc2cc(C(=O)N3CCC(C4CCNCC4)CC3)ccc2N[C@@H](CC(=O)O)C1=O
inactive: Potency [1] | Potency [2] | Potency [3] | Potency [4] | Potency [5] | Potency [6]

NCCCC(N)CC(=O)NCC1NC(=O)C(CO)NC(=O)C(N)CNC(=O)C(C2CCN=C(N)N2)NC(=O)C(=CNC(N)=O)NC1=O (stereo not drawn) (H-[Dap]S[Dap](ξβ3hOrn)[ΔAla(3-NHCONH2)][X10]; lactam 1-C; configuration not given here)
inactive: activity change, negative = cytotoxic [1] 13.9% [at 0.73 µM] | activity change, negative = cytotoxic [2] 2.79% [at 0.597 µM] | activity change, negative = cytotoxic [3] -12% [at 0.597 µM] | activity change, negative = cytotoxic [4] 5.88% [at 0.597 µM] | activity change, negative = cytotoxic [5] 22.4% [at 0.597 µM] | activity change, negative = cytotoxic [6] 17.6% [at 0.597 µM]

CC(NN)c1ccccc1 (centres undefined)
inactive: Potency [1] | Potency [2] | Potency [3] | Potency [4] | Potency [5] | Potency [6]

NS(=O)(=O)c1cc(C(=O)NN2C[C@H]3[C@H]4CCC(C4)[C@H]3C2)ccc1Cl
inactive: Potency [1] | Potency [2] | Potency [3] | Potency [4] | Potency [5] | Potency [6]

C[N+]1(C)CCC(OC(=O)C(O)(c2ccccc2)C2CCCC2)C1 (centres undefined)
inactive: Potency [1] | Potency [2] | Potency [3] | Potency [4] | Potency [5] | Potency [6]

COC(=O)c1cc(Cl)ccc1NS(=O)(=O)C(F)(F)F
inactive: Potency [1] | Potency [2] | Potency [3] | Potency [4] | Potency [5] | Potency [6]

CC(C)(C)C(=O)OCOC(=O)C1N2C(=O)CC2S(=O)(=O)C1(C)C (centres undefined)
inactive: Potency [1] | Potency [2] | Potency [3] | Potency [4] | Potency [5] | Potency [6]

Cc1ccc2ccc(Cl)cc2n1
inactive: Potency [1] | Potency [2] | Potency [3] | Potency [4] | Potency [5] | Potency [6]

O=C(O)c1ccccc1S
inactive: Potency [1] | Potency [2] | Potency [3] | Potency [4] | Potency [5] | Potency [6]
